Values joined by “and” are separate entries in the source; they are usually repeats but may differ in a detail not shown here. Identical values can stand only once.
Test: Primary imaging screen for DUSP6 inhibitors that restore phospho-Erk in transfected HeLa cells, chemical complementation (AID 609)
Conditions: HeLa MKP-3 transfected, phospho-Erk imaging KS statistic; measured here: cell density z-score; at 10 µM; cells stimulated with TPA for 15 min
In the case of `N#CC1=C(N)N(c2ccccc2)C(c2ccccc2)C1(C#N)C#N` (configuration not stated), the z-score is reported as 0.909. Work on `CC(C)NCC(O)COc1cccc2[nH]ccc12` (configuration not stated) yielded a z-score of 0.107. Compound `COCc1cc(=O)[nH]c(Nc2nc3ccccc3o2)n1` has a z-score of 0.0739. Work on `Cn1c(Cl)cnc1C1CC(=O)c2cc(Cl)ccc2O1` (configuration not stated) yielded a z-score of -0.672. For `CCOC(=O)CC(C#N)c1cn(C)c2ccccc12` (configuration not stated), the z-score was -1.04. Compound `CCCC(=O)Nc1ccc(OCC(O)CNC(C)C)c(C(C)=O)c1` (configuration not stated) has a z-score of -1.73. For `CC1(C)SC2[C@H](NC(=O)C(NC(=O)N3CCNC3=O)c3ccccc3)C(=O)N2C1C(=O)O` (some centres not stated), the z-score was 0.0464. In the case of `CCOC(=O)C1=C(CSc2nc(C)cc(C)c2C#N)OC(N)=C(C#N)C1c1cccs1` (configuration not stated), the z-score is reported as 0.722. With `Cc1ccc(N(CC2=NCCN2)c2cccc(O)c2)cc1` the z-score was -1.49 and -0.829. `Cc1cc(NS(=O)(=O)c2ccc(N)cc2)no1` gave a z-score of -1.02. For `O=c1cc(NCc2ccccc2)nc2n1CCCS2`, the z-score was -0.588. With `COc1ccc2c(C)nc(Nc3nc(C)cc(C)n3)nc2c1` the z-score was -1.03. Compound `Fc1cc(F)c(F)c(SCCc2ccncc2)c1F` has a z-score of 0.361. `CN1CCN(C2=Nc3ccccc3Oc3ccc(Cl)cc32)CC1` gave a z-score of -0.87. `Cc1cnc(NC(=O)C2=C(O)c3ccccc3S(=O)(=O)N2C)s1` gave a z-score of -0.158. `COc1cccc2c1C(=O)c1c(O)c3c(c(O)c1C2=O)C[C@@](O)(C(=O)CO)C[C@@H]3O[C@H]1C[C@H](N)[C@H](O)[C@H](C)O1` gave a z-score of 0.975. In the case of `O=S(=O)(c1cccc2cnccc12)N1CCCNCC1`, the z-score is reported as -0.577. Work on `CC(C)Cc1ccc(C(C)C(=O)O)cc1` (configuration not stated) yielded a z-score of -0.577. `C[C@H](CS)C(=O)N1CCC[C@H]1C(=O)O` showed a z-score of 0.625. `COC(=O)C1=C(C)NC(C)=C(C(=O)OC)C1c1ccccc1[N+](=O)[O-]` gave a z-score of 1.16. With `Nc1ccc(S(=O)(=O)Nc2ncccn2)cc1` the z-score was 1.12. Work on `COc1ccccc1C1C(C#N)=C(N)Oc2cc(C)n(Cc3ccccn3)c(=O)c21` (configuration not stated) yielded a z-score of 0.97. For `CC(=O)O[C@H]1C(=O)[C@]2(C)[C@H]([C@H](OC(=O)c3ccccc3)[C@]3(O)C[C@H](OC(=O)[C@H](O)[C@@H](NC(=O)c4ccccc4)c4ccccc4)C(C)=C1C3(C)C)[C@]1(OC(C)=O)CO[C@@H]1C[C@@H]2O`, the z-score was 0.529. `CCC(=O)O[C@@H]1CC(=O)O[C@H](C)CC=CC=C[C@@H](O)[C@H](C)C[C@H](CC=O)[C@H](O[C@H]2O[C@H](C)[C@@H](O[C@H]3C[C@@](C)(O)[C@@H](OC(=O)CC)[C@H](C)O3)[C@H](N(C)C)[C@H]2O)[C@H]1OC` showed a z-score of -0.528. With `CCCn1c(=O)[nH]c(=O)c2[nH]cnc21` the z-score was 2.73. `CC[N+](C)(C)Cc1ccccc1Br` showed a z-score of -1.09. In the case of `COC(=O)c1cc(=O)n2c(-c3ccc(OC)cc3)csc2n1`, the z-score is reported as -0.555. Compound `COc1ccccc1OCC(O)COC(N)=O` (configuration not stated) has a z-score of -1.14. In the case of `COc1cc2nc(N3CCN(C(=O)c4ccco4)CC3)nc(N)c2cc1OC`, the z-score is reported as 1.25. `Cc1nnc(SCC2=C(C(=O)O)N3C(=O)[C@@H](NC(=O)Cn4cnnn4)[C@H]3SC2)s1` gave a z-score of -0.857. For `Clc1ccc2c(c1)C(N1CCNCC1)=Nc1ccccc1O2`, the z-score was -1.22. Compound `CC1(C)S[C@@H]2[C@H](NC(=O)[C@H](C(=O)O)c3ccsc3)C(=O)N2[C@H]1C(=O)O` has a z-score of -1.03. With `O=C(O)c1cc(=O)c2c(OCC(O)COc3cccc4oc(C(=O)O)cc(=O)c34)cccc2o1` the z-score was -1.42. Compound `CC[C@H]1OC(=O)C[C@@H](O)[C@H](C)[C@@H](O[C@@H]2O[C@H](C)C[C@H](N(C)C)[C@H]2O)[C@@H](CC=O)C[C@@H](C)C(=O)C=C[C@]2(C)O[C@H]2[C@@H]1C` has a z-score of 0.794. `O=C(O)CCNC(=O)c1ccccc1` showed a z-score of -0.0639. Compound `CC[C@H](C)C(=O)O[C@H]1C[C@@H](C)C=C2C=C[C@H](C)[C@H](CC[C@@H]3C[C@@H](O)CC(=O)O3)[C@H]21` has a z-score of 0.18. Compound `Cc1ccc(C2C3CN(C(C)C)CC=C3C(C#N)=C(N)C2(C#N)C#N)cc1` (configuration not stated) has a z-score of 1.72.
